From PubChem BioAssay
Shown are actives, neighbours in structure and some others; about 3.2% of the full set was active somewhere.
dFosB activator = activators of mouse delta FosB homodimer. purified delta FosB, TAMRA-CDK5 oligo fluorescence polarization; percent of positive-control signal above neutral wells. activation, % at 25 µM. actives 0.99% (n = 340,000);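 active = mean activation above about 17%, with every replicate also reaching it, limit read from the data, passing the limit was not always enough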
Target sequence (P13346 whole entry, looked up): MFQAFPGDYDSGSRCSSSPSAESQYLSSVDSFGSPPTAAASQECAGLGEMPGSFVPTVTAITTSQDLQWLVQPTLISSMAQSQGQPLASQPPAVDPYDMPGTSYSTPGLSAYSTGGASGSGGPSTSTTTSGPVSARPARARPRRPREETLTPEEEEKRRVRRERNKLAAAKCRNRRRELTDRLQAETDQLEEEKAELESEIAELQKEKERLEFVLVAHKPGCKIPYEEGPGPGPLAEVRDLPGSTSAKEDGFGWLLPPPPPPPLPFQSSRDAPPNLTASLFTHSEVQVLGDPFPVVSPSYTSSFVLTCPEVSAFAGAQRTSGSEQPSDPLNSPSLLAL
CDK5 inh = inhibitors of human CDK5/p35 kinase; AID 488839; Recombinant CDK5/p35, ADP-Glo luminescence, 60 min; Q00535+Q15078; inhibition, % at 10 µM; actives 0.01% (n = 330,000);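 active = highest replicate inhibition of at least 50% and at least 75% of replicates reaching 50%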;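 note: plate controls were DMSO neutral control for no effect and GW8510 at 10 µM for full effect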
SMARCA2 act = activators of SMARCA2 function. activation, % at 9.1 µM. MG213 cells, MMTV-luciferase reporter, dexamethasone, overnight. actives 1% (n = 370,000); in the data active = activation above about 7.8%;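 note: 0% = vehicle wells and 100% = reference activator wells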
Rtt109 HAT inh = C. albicans Rtt109 histone acetyltransferase inhibition. purified Rtt109/Vps75, ThioGlo CoA-SH fluorescence, 4 h. inhibition, % at 34.9 µM. Q5AAJ8. AID 540336. actives 0.16% (n = 330,000);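 active = inhibition of at least 50% in every replicate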
esBAF inh = SWI/SNF esBAF complex inhibition. actives 2% (n = 350,000). AID 602393. reporter increase, % at 12.5 µM. mouse ES cells, Bmi1-luciferase knock-in reporter, 24 h; 100% = twice the neutral-well signal; in the data active = activation above about 40%;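 note: 0% = median of the plate's neutral control wells and 100% = double that signal; a rise in the Bmi1 reporter signal indicates esBAF inhibition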
DYRK1A inh = blocks rat Dyrk1A kinase activity; inhibition, % at 12.5 µM; ADP-Glo luminescence, NFATc1 peptide; actives 0.43% (n = 310,000); in the data active = inhibition above about 50%;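 note: plate controls were vehicle with enzyme for no effect and no enzyme for full effect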
* = called active by the depositor; u = inconclusive; x = not tested or not shown.

SMILES	dFosB activator	CDK5 inh	SMARCA2 act	Rtt109 HAT inh	esBAF inh	DYRK1A inh
CCn1c(SCC(=O)c2ccc(O)c(O)c2)nnc1-c1ccccc1	0	-1	2	-2	45*	-6
CCN(C[C@H]1[C@H](c2ccccc2)[C@@H](CO)N1S(C)(=O)=O)C(=O)C1CCC1	x	x	x	x	7	x
O=C1C(Cl)=C(N2CCOCC2)C(=O)N1c1ccccc1Cl	2	-1	x	162*	5	0
CCc1cccc(NC(=O)c2sc3nc4n(c(=O)c3c2C)CCC4)c1	-13	-1	3	-13	63*	-3
COc1ccc(NC(=O)Nc2ccc3c(c2)C(=O)N([C@H](C)CO)C[C@H](C)[C@@H](CN(C)S(=O)(=O)c2ccc(C)cc2)OCCCC[C@@H](C)O3)cc1	x	x	x	x	0	x
CO[C@@H]1CC[C@H]2CCOc3ccc(C#N)cc3C(=O)N(C)C[C@@H](C)C(=O)N(C)C[C@@H]1O2	x	x	x	x	4	x
COC(=O)c1c(-c2ccc(N(C)C)cc2)sc2ccc(OC)cc12	-2	-3	-5	-34	23	-8
O=c1cnn(-c2ccc(Cl)cc2Cl)c(-c2ccccc2)c1	-4	1	-1	-5	49*	4
COC(=O)c1ccc(C(=O)Nc2ccc(C(C)C)cc2N)cc1	1	-1	4	12	47*	-5
CC(C)NC(=O)N(C)C[C@@H]1Oc2c(NC(=O)Nc3ccc(C(F)(F)F)cc3)cccc2C(=O)N([C@H](C)CO)C[C@H]1C	x	x	x	x	0	x
CNc1nc(N/N=C/c2cc([N+](=O)[O-])ccc2F)nc(Nc2ccccc2)n1	94*	-1	-3	-2	4	16
O=C(c1ccccc1)N1C[C@@H]2[C@H](c3ccccc31)[C@H](CO)N2C(=O)c1ccccn1	x	x	x	x	2	x
CCc1ccc(CNc2ccc3c(c2)ncn3CC)cc1	-5	1	1	0	75*	2
CCCCSc1nnc(-c2c[nH]c3ccccc23)n1C	0	0	4	-3	72*	5
CO[C@H]1CN(C)C(=O)c2cc(NC(=O)c3ccccc3F)ccc2OC[C@@H](C)N(C)C[C@@H]1C	x	x	x	x	0	x
Cc1cc(N2CCCCC2)nc(SCC(=O)c2ccccc2)n1	-14	0	4	-5	53*	-9
O=C(C[C@@H]1C[C@H]2c3cc(NS(=O)(=O)c4ccc(F)cc4)ccc3O[C@H]2[C@@H](CO)O1)NCc1ccccc1	x	x	x	x	-6	x
CC1CCN(C(=O)c2ccc(-c3ccccc3Cl)o2)CC1	-3	1	4	26	u	35
C[C@@H]1CN([C@H](C)CO)C(=O)c2cc(NC(=O)c3ccccc3)ccc2O[C@@H](C)CCCCO[C@H]1CN(C)Cc1ccc(C(=O)O)cc1	x	x	x	x	-3	x
O=C(NCCc1ccccc1)c1cccc(Br)c1	-2	0	2	8	53*	5
O=C(Nc1ccccc1)c1cccc(NC(=O)c2ccco2)c1	-6	1	1	-8	x	x
COc1ccc(/C=N\Nc2ccc([N+](=O)[O-])cc2)c(C(=O)O)c1OC	-4	0	1	5	-4	0
COc1ccc(/C=C2\SC(=O)N(CC(=O)Nc3cccc(C)c3)C2=O)cc1O	19*	1	-1	5	3	0
COc1cc(OC)cc(-c2noc(-c3csc([C@@H]4C[C@H](O)[C@@H](CO)O4)n3)n2)c1	x	x	2	x	48*	x
CCCn1cc(S(=O)(=O)CC(=O)NC2CCCCC2)c2ccccc21	-4	-1	-2	51*	x	14
SMILES	dFosB activator	CDK5 inh	SMARCA2 act	Rtt109 HAT inh	esBAF inh	DYRK1A inh
CC(C)CC#Cc1cnc2c(c1)C(=O)N([C@H](C)CO)C[C@@H](C)[C@H](CN(C)Cc1ccccc1C(=O)O)O2	x	x	x	x	-8	x
CCCc1nc2oc3c(NCCN(C)C)ncnc3c2c2c1CCCC2	-41	0	2	u	-10	8
C/C=C/c1ccc([C@H]2[C@@H](CNCC)N(c3nc(C)c(C)s3)[C@H]2CO)cc1	x	x	x	x	-6	x
COc1cc(/C=N/NC(=O)c2cccc([N+](=O)[O-])c2)ccc1OCc1ccccc1	-4	0	-4	-1	43*	2
S=C(c1ccc(-c2ccc(Cl)cc2Cl)o1)N1CCCCC1	-2	0	-3	x	53*	-1
C=CCNc1nc(Nc2ccc([N+](=O)[O-])cc2)nc(N2CCCC2)n1	62*	-1	-4	-7	x	-1
CSc1nsc(SCC(=O)Nc2ccc(C(N)=O)cc2)n1	2	1	-1	-8	x	-6
O=C(COC(=O)c1ccc(O)cc1O)c1ccc2c(c1)OCO2	-3	0	1	2	63*	-6
COCCNC(=O)C[C@H]1CC[C@H]2[C@@H](COC[C@@H](O)CN2Cc2cccc(-c3ccncc3)c2)O1	x	x	x	x	2	x
COc1cccc(NC(=O)N(C)C[C@H]2Oc3cc(/C=C/c4ccccc4)ccc3S(=O)(=O)N([C@@H](C)CO)C[C@@H]2C)c1	x	x	x	x	2	x
O=C(c1ccccc1)c1cc2ccccc2o1	0	0	4	-3	49*	-2
C[C@H]1CN([C@@H](C)CO)C(=O)c2cccc(NC(=O)NC3CCCCC3)c2O[C@H]1CN(C)S(C)(=O)=O	x	x	x	x	-3	x
C[C@@H]1CN([C@H](C)CO)S(=O)(=O)c2ccc(-c3ccccc3F)cc2O[C@@H]1CN(C)Cc1ccncc1	x	x	x	x	1	x
CS(=O)(=O)N1N=C(c2ccccc2)CC1c1ccc2c(c1)OCO2 (centres undefined)	-8	0	3	5	x	-3
Nc1c(C(=O)c2ccccc2)oc2ccc([N+](=O)[O-])cc12	-4	-1	1	55*	x	-2
O=C(Nc1ccccc1F)N1[C@@H](CO)[C@@H]2c3ccccc3NC[C@@H]21	x	x	x	x	24	x
COc1ccc(C(=O)N=c2sccn2C)cc1	-4	0	3	0	x	x
COc1ccc(Nc2nc(N)nc(CN3CCc4ccccc4C3)n2)cc1	0	0	2	-4	7	3
C/C(NC(=O)c1cccs1)=C1\C(=O)C[C@@H]2[C@H]1C2(C)C	6	0	6	8	44*	-5
CSc1nc2ccc(NC(=O)c3ccc(Cl)s3)cc2s1	13	1	3	-13	50*	-1
CCC(CC)C(=O)Nc1cccc(C(=O)Nc2ccc3c(c2)OCO3)c1	-5	3	3	-3	47*	0
O=C(Nc1ccc([N+](=O)[O-])cc1)Nc1ccon1	11	1	-3	5	-19	3
O=C(N[C@@H]1CC[C@H](CC(=O)N2CCOCC2)O[C@@H]1CO)c1ccccn1	x	x	x	x	-8	x
O=C(Nc1nnc(SCc2ccc(F)cc2)s1)C1=COCCO1	-16	-1	5	-7	48*	x
Brc1cccc(-c2nc(-c3ccncc3)no2)c1	-21	1	7	0	57*	0
